# High-throughput results deposited in PubChem by National Center for Advancing Translational Sciences (NCATS).
# This is a sample that favours compounds with a hit; in the whole collection about 15% have one here.
# HCMV inh: human cytomegalovirus inhibition; actives 4.5% (n = 410,000); AID 1259415; HFF cells, HCMV-luciferase reporter, 72 h; hits give low values; activity change, negative = inhibition, % at 57.5 µM; in the data active = activity change below about -60%; inconclusive = no clear call, values can overlap the other calls; inactive = above about -39%; note: % is set by controls: 0 for no effect and ±100 for the full control effect
#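 Steps: HFFs plated, 16 h 37C; compounds added; HCMV-luciferase added to MOI 1 PFU/cell; 72 h 37C; OneGlo reagent, 5 min room temperature; luminescence read, normalized to controls.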
# Pf growth 48h: inhibits P. falciparum growth in the first generation, 48 h. P. falciparum luciferase growth in erythrocytes, 48 h. Potency, µM (titrated, usually from 28.7 µM), for the others: top-dose activity change, negative = inhibition, most hits filed as inhibitors. actives 5.9% (n = 310,000); note: potency is the fitted concentration of half-maximal effect; % is set by controls: 0 for no effect and ±100 for the full control effect
#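 Compounds are pin-transferred into medium, infected erythrocytes (2% hematocrit, 0.1% parasitemia final) are added, and plates sit one parasite generation at 37 C in 5% CO2. Detection reagent is then added and luminescence measured.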
# Sm TGR block: blocks Schistosoma mansoni thioredoxin glutathione reductase; Q962Y6; purified TGR, DTNB reduction, TNB absorbance 405 nm; AID 485364; Potency, µM (doses to about 114 µM), without a hit: top-dose activity change, negative = inhibition, hits mostly inhibitors; actives 3% (n = 360,000); note: potency is the fitted concentration of half-maximal effect; % is set by controls: 0 for no effect and ±100 for the full control effect; nearly all actives have a fitted effect of over 60% in size
#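 TGR 20 nM + NADPH 100 uM (dispensed conc.), cpd preinc 15 min RT; start with NADPH (500 uM addition) then DTNB (15 mM addition). Kinetic TNB absorbance, 405 nm filter. Four-parameter Hill fit across titration.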
# HCV inh: blocks hepatitis C virus | Huh7.5.1 HCVcc-Cre infection, luciferase reporter, 44 h | Potency, µM (titrated, usually from 41.8 µM), inactives show top-dose activity change, negative = inhibition, most hits filed as inhibitors | actives 3.4% (n = 340,000) | AID 651820; note: potency is the fitted concentration of half-maximal effect; % is set by controls: 0 for no effect and ±100 for the full control effect
#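 Whole-lifecycle infectious HCVcc-Cre system; cells 1,000/well, compound then virus (~0.5 moi) added 4 h after plating, 44 h culture. Luciferase read 15 sec following 15 min substrate incubation, room temp.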
# Pf growth 96h: inhibits malaria parasite growth, 96 h; P. falciparum luciferase reporter growth, 96 h; Potency, µM (top dose mostly 28.7 µM), for the others: at the top dose activity change, negative = inhibition, most hits filed as inhibitors; actives 6.9% (n = 320,000); note: potency is the fitted concentration of half-maximal effect; % is set by controls: 0 for no effect and ±100 for the full control effect
#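 Delayed-death screen, second-generation endpoint: infected erythrocytes, 2% hematocrit, 0.05% parasitemia final; 96 hours at 37 C, 5% CO2; luciferase detection reagent; luminescence decrease equals reduced growth.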
# SARS PLpro yeast: SARS-CoV PLP inhibition in yeast | S. cerevisiae expressing SARS-CoV PLpro, growth rescue | Potency, µM (highest dose often 32.9 µM), for the others: at the highest dose activity, positive = growth rescue, most hits filed as activators | actives 0.19% (n = 330,000) | AID 485353; calls by dose curve; note: potency is the fitted concentration of half-maximal effect; 0% is about no effect; nearly all actives have a fitted effect of over 55% in size
# The depositor's hits bear a star; ? = inconclusive; . = no result shown; [ ] = another dose, or the depositor's remark. Unless noted, calls come from the whole dose curve; as a rule, active = well fitted curve in the direction sought with a large enough effect; inconclusive = small, poorly fitted or top-dose-only effect, or another doubt; inactive = no such curve, though single readings can be large; an effect the other way counts as inactive or inconclusive.
SMILES,HCMV inh,Pf growth 48h,Sm TGR block,HCV inh,Pf growth 96h,SARS PLpro yeast
CCc1ccc(OCC2NCCc3cc(OC)c(OC)cc32)cc1 (stereo unspecified),-89.6*,-2.9%,-21.7%,-2.1%,10.2%,-4.8%
Cc1ccc(-n2ncc3c(N4CCC5(CC4)OCCO5)ncnc32)c(C)c1,54.0,.,-3.2%,?,5.22µM*,5.5%
CCOCC(O)COc1ccc(NC(=O)CC[S+](C)C)cc1 (stereo unspecified),.,-14.0%,.,.,-3.4%,.
COc1cc(F)cc(-c2ccc3c(c2)c(-c2cccs2)c(-c2cc(OC)cc(OC)c2)n3C)c1,-5.5,9.28µM*,-22.6%,?,?,1.0%
O=C(C1=C(O)C(=O)N(CCN2CCOCC2)C1c1cccs1)c1cc2ccccc2o1 (stereo unspecified),.,.,.,10.4%,.,.
c1cc2c(cn1)cnc1cscc12,-63.2*,8.4%,1.0%,-2.9%,-3.5%,-30.6%
C/C(=N\NC(N)=S)c1cc(-c2ccccc2)c(-c2ccccc2)s1,-3.4,9.28µM*,3.7%,6.31µM*,?,9.2%
Cc1ccc(C(=O)Nc2ccccc2N2CCN(C(=O)C(C)C)CC2)cc1,?,9.28µM*,74.0%,-15.6%,.,-1.4%
COc1ccc(CN2C(=O)C(CC(=O)NCC3CCCCC3)CC(C(=O)N(C(C)C)C(C)C)=C2C)cc1 (stereo unspecified),17.6,.,.,.,.,.
COc1cccc(Cn2c(C)c(CNC3CCCCC3)c(C(=O)O)c2C)c1,-101.6*,.,4.0%,.,.,.
C(#CCN1CCOCC1)COCCOC(c1ccccc1)c1ccccc1,-9.8,?,?,2.7%,.,2.9%
CCCCOc1ccc(S(=O)(=O)N2CCCCCC2)cc1,6.2,-13.4%,-4.8%,-7.7%,11.7µM*,-6.2%
CCCCN(c1ccccc1)c1ncnc(N)c1[N+](=O)[O-],-102.3*,0.0%,-19.0%,-11.0%,71.7%,7.9%
COc1nc(Nc2ccc(OC)c(Cl)c2)nc(OC)n1,-25.9,8.28µM*,-0.9%,?,-16.3%,1.3%
COc1ccc(Cl)cc1C(=O)Nc1ccccc1N1CCN(C(=O)C(C)C)CC1,-5.3,5.86µM*,-15.9%,?,5.22µM*,-1.3%
CN(CC(=O)Nc1ccc(Cl)cc1)C(=O)CCC1CCCC1,35.1,1.2%,-0.3%,9.4%,1.7%,11.5%
CCC(=O)Nc1nc(C)c(-c2csc(Nc3ccc(C(=O)O)cc3)n2)s1,35.4,0.0%,-24.9%,19.5%,-46.8%,-0.3%
COCC(=O)NCc1ccc2c(c1)cc(C)n2C,-27.0,-5.2%,-1.2%,-5.0%,4.65µM*,-5.6%
Cc1ccc(C(=O)OCC(=O)Nc2ccccc2)cc1NC(=O)c1ccco1,-7.2,19.8%,0.0%,-8.5%,31.0%,-3.1%
Cc1cc(C(=O)NNC(=O)c2ccc(NC(=O)CC#N)cc2)c(C)o1,-14.5,?,-17.0%,9.1%,-26.3%,0.6%
Cc1cccc(N2CCN(c3ncnc4onc(-c5ccc(F)cc5)c34)CC2C)c1 (stereo unspecified),-15.8,.,-2.4%,.,.,.
Fc1ccc(C2c3[nH]c4ccccc4c3CCN2Cc2ccoc2)cc1 (stereo unspecified),-16.1,?,?,-0.7%,?,-1.3%
C#CCOCCOCCOCCNc1nc(N2CCN(C(=O)CCCCCCCCCCNC(=O)[C@@H](CCSC)n3cc(CCO)nn3)CC2)nc(N2CCN(C(=O)CCCCCCCCCCNC(=O)[C@H]([C@@H](C)CC)n3cc(CCCCCN)nn3)CC2)n1,.,1.65µM*,1.0%,?,2.08µM*,-3.8%
CCOC(=O)c1c(C)oc(NC(=O)CCl)c1C(=O)OCC,-3.6,21.7%,14.1µM*,-6.1%,-14.6%,?
CCC(C)c1ccc(NC(=O)COC(=O)c2nc3nccc(C)n3n2)cc1 (stereo unspecified),3.7,33.9%,-3.8%,-0.2%,56.2%,0.5%
SMILES,HCMV inh,Pf growth 48h,Sm TGR block,HCV inh,Pf growth 96h,SARS PLpro yeast
O=C1/C(=C/c2cccnc2)Cc2ccc(Cl)cc21,6.4,-1.5%,-12.2%,0.7%,31.0%,-1.0%
C=CCOC(=O)c1cc(-c2ccc(/C=C3\C(=O)NC(=O)C(C#N)=C3C)o2)ccc1Cl,1.9,.,7.94µM*,4.9%,-24.9%,3.3%
COc1cccc(Nc2nc(-c3sc(NC(=O)CC(C)C)nc3C)cs2)c1,24.2,?,-2.3%,-3.2%,13.1µM*,-1.4%
CCc1ccccc1NC(=S)N(CCN(C)C)C(C)c1ccccn1 (stereo unspecified),7.6,-3.3%,-2.8%,22.4µM*,.,-1.0%
O=C(CC1N=C2c3ccccc3N=C(SCc3ccccc3F)N2C1=O)NCCc1ccccc1 (stereo unspecified),45.8,.,19.7%,.,.,.
O=C(C[n+]1ccc2ccccc2c1)Nc1cc(C(F)(F)F)ccc1Cl,-20.4,1.31µM*,-0.2%,?,?,-15.2%
Cc1ccccc1-c1noc(CCC(=O)NC2CCCCC2)n1,-16.5,5.4%,1.0%,-17.5%,10.4µM*,-4.8%
CC1(OC(=O)C2CCCC2)C(=O)C=C2C=C(c3ccsc3)N(CCN3CCOCC3)C=C2C1=O (stereo unspecified),.,?,-12.8%,.,?,-0.3%
COc1ccc(-c2nc(CS(=O)CC(=O)NCc3ccc(Cl)cc3)c(C)o2)cc1OC (stereo unspecified),-36.5,-16.0%,44.7µM*,?,?,-1.7%
Cc1c(C(=O)N(CCO)Cc2ccccc2)oc2c(F)cccc12,39.6,1.6%,-30.9%,-20.2%,?,-0.7%
CCOc1ccc(-c2nnn(CC(=O)c3ccc4c(c3)OCCO4)n2)cc1OCC,-9.7,-11.3%,-2.0%,?,14.7µM*,-3.0%
CCOC(=O)[C@]12Cc3c(cc(OC)c(OC)c3OC)[C@H]1N(C1CCCCC1)C(=O)c1ccccc12,-101.5*,.,.,.,.,.
O=C(CCCC(=O)OCC(F)(F)C(F)F)Nc1ccccc1F,-27.9,?,-0.5%,3.8%,?,-0.2%
COc1ccc(C(=O)Nc2ccccc2N2CCN(C(=O)C(C)C)CC2)cc1Cl,-11.6,11.7µM*,3.1%,?,-28.6%,-20.5%
CCCN1CCN(CCCNC(=O)c2cc3c(Cl)nc4ccccc4c3s2)CC1,-80.2*,.,-1.6%,.,.,.
COc1ccc(O)c(CNn2c(-c3ccc(Br)cc3)nc3ccccc3c2=O)c1,-74.3*,9.28µM*,-5.3%,-10.0%,-11.3%,-4.7%
COc1cc(NC(=O)c2ccc(F)cc2)ccc1NC(=O)c1cc2ccccc2o1,-17.3,59.6%,2.0%,?,272.8%,0.2%
